According to PubChem BioAssay (NCATS):
Values joined by “and” are separate entries in the source; they are usually repeats but may differ in a detail not shown here. Identical values can stand only once. Records with an inconclusive call do not appear. A call without a number means that no potency is given here. Some compounds were tested as several samples or in several runs, with calls that do not always agree. Active and inactive are the calls of the source. The call rests on the fitted dose curve; in most records, active means well fitted curve in the direction sought with a large enough effect; inconclusive means small, poorly fitted or top-dose-only effect, or another doubt; inactive means no such curve, though single readings can be large; an effect the other way counts as inactive or inconclusive.

Experiments:
[1] = Primary qHTS for inhibitors of nuclear receptor binding SET domain protein 2 (NSD2) in an isogenic RCH-ACV NSD2 p.E1099K mutant (9B) (AID 1645876)
[2] = Primary qHTS for inhibitors of nuclear receptor binding SET domain protein 2 (NSD2) in an RCH-ACV wild type WT cells (2C) (AID 1645877)
Further: nearly all actives have a fitted effect of over 70% in size.
Potency means the concentration at half of the fitted maximal effect.

Structure (SMILES) | Potency [1] | Potency [2] | activity change, negative = viability loss [1] | activity change, negative = cell killing [2]
NC(=O)COCCN1CCN(C(c2ccccc2)c2ccc(Cl)cc2)CC1 (configuration not stated) | inactive | inactive | – | –
CCCOc1ccc2c(c1)CC[C@@H]1[C@@H]2CC[C@]2(C)C(OC)CC[C@@H]12 (some centres not stated) | inactive | inactive | – | –
CC(C)NC(=O)c1ccc(C=O)cc1 | inactive | inactive | – | –
CC(C)C(C)(C)C(C)(C)C(C)(C)S | inactive | inactive | – | –
CCN(CC)C(=O)C1CN2CCc3cc(OC)c(OC)cc3C2CC1OC(C)=O (configuration not stated) | inactive | inactive | – | –
CCOC(=O)c1ccc(OCCN2C[C@H](O)[C@@H](O)[C@H](O)[C@H]2CO)cc1 | inactive | inactive | – | –
O=C(COCCOCCOCC(=O)Nc1c(I)cc(I)c(C(=O)O)c1I)Nc1c(I)cc(I)c(C(=O)O)c1I | inactive | inactive | – | –
CCCCCC[C@@H](CCC)C(=O)O | inactive | inactive | – | –
Cc1ccc(C(=O)C(=O)O)cc1C | inactive | inactive | – | –
CC(C)(C)c1ccc(O)c(O)c1 | 2.17 µM (active) | 2.17 µM (active) | – | –
Cc1nc(N)nc(N)c1-c1ccc(Cl)c(Cl)c1 | 0.266 µM (active) | 0.299 µM (active) | – | –
O=C(OCC1(COC(=O)c2cccnc2)CCCC(COC(=O)c2cccnc2)(COC(=O)c2cccnc2)C1O)c1cccnc1 | inactive | inactive | – | –
NS(=O)(=O)c1ccc(N2CCCCS2(=O)=O)cc1 | inactive | inactive | – | –
NCC[C@H](O)C(=O)N[C@@H]1C[C@H](N)[C@@H](O[C@H]2O[C@H](CN)[C@@H](O)[C@H](O)[C@@H]2O)[C@H](O)[C@@H]1O[C@H]1O[C@H](CO)[C@@H](O)[C@H](N)[C@@H]1O | – | – | 7.89% [at 0.588 µM] (inactive) | -24.5% [at 0.588 µM] (inactive)
Nc1ccc([N+](=O)[O-])c(C(F)(F)F)c1 | inactive | inactive | – | –
Cc1ccc(C(C)OC(=O)C2(C)CCC(C(=O)O)C2(C)C)cc1 (configuration not stated) | inactive | inactive | – | –
C/C(=N/NC(=O)c1ccncc1)C(=O)O | inactive | inactive | – | –
CC(C)(C)C1CCC(CC2=C(O)c3ccccc3C(=O)C2=O)CC1 (configuration not stated) | 7.5 µM (active) | 9.44 µM (active) | – | –
C[C@H](N)C(=O)N[C@@H](C)C(=O)NC1[C@H]2CN(c3nc4c(cc3F)c(=O)c(C(=O)O)cn4-c3ccc(F)cc3F)C[C@@H]12 (some centres not stated) | 7.5 µM (active) | 6.68 µM (active) | – | –
COC(=O)C1=C(C)NC(C)=C(C(=O)OCCc2ccc(N3CCN(C(c4ccccc4)c4ccccc4)CC3)cc2)C1c1cccc([N+](=O)[O-])c1 (configuration not stated) | inactive | inactive | – | –
CC(C)CCCC(C)NCCC(C)C (configuration not stated) | inactive | inactive | – | –
NC(=O)NC1N=C([O][Al])NC1=O (configuration not stated) | inactive | inactive | – | –
COc1ccc2cc(C=O)ccc2c1 | inactive | inactive | – | –

Structure (SMILES) | Potency [1] | Potency [2] | activity change, negative = viability loss [1] | activity change, negative = cell killing [2]
O=C1Nc2cc(Cl)ccc2Oc2ccccc21 | inactive | inactive | – | –
O=[N+]([O-])c1nccn1CO[C@@H](CO)[C@H](O)CO | inactive | inactive | – | –
CCOC(=O)c1cc(=O)c2c(OCC(COc3cccc4oc(C(=O)OCC)cc(=O)c34)OC(=O)[C@@H](N)CCCCN)cccc2o1 | inactive | inactive | – | –
Cc1ccc2ccc(Cl)cc2n1 | inactive | inactive | – | –
CCN1CCN(C(=O)N[C@@H](C(=O)N[C@@H]2C(=O)N3[C@@H]2SC(C)(C)[C@H]3C(=O)O)c2ccccc2)C(=O)C1=O | inactive | inactive | – | –
CCCc1ncc(C(=O)O)s1 | inactive | inactive | – | –
CCOC(=O)C(O)c1ccccc1 (configuration not stated) | inactive | inactive | – | –
CCOC(=O)CN1CCCC1=O | inactive | inactive | – | –
N#CC1(c2ccc(F)cc2)CCC(=O)CC1 | inactive | inactive | – | –
COC(=O)c1cc(Cl)c(NC(C)=O)cc1OC | inactive | inactive | – | –
O=C1CC2(CCCC2)CC(=O)N1 | inactive | inactive | – | –
CCOC(=O)N1CCC(Nc2ccc(Cl)cc2N)CC1 | 13.3 µM (active) | 11.9 µM (active) | – | –
Nc1c2ccccc2nc2ccccc12 | 3.76 µM (active) | 4.22 µM (active) | – | –
CC1CN(c2cc3c(cc2F)c(=O)c(C(=O)O)cn3-c2ccc(F)cc2F)CCN1 (configuration not stated) | – | – | 4.46% [at 4.96 µM] (inactive) | -0.258% [at 4.96 µM] (inactive)
CC(=O)[C@H]1CC[C@H]2[C@@H]3C=CC4=CC(=O)CC[C@@]4(C)[C@@H]3CC[C@]12C | 13.3 µM (active) and inactive | 23.7 µM (active) and inactive | – | –
CC(=O)c1cc2ccccc2s1 | inactive | inactive | – | –
CCCC(=O)OCOC(=O)C1=C(C)NC(C)=C(C(=O)OC)C1c1cccc(Cl)c1Cl (configuration not stated) | inactive | inactive | – | –
O=C1[C@@H]2[C@H]3CC[C@H](C3)[C@@H]2C(=O)N1CCCCN1CCN(c2ncccn2)CC1 | inactive | inactive | – | –
CCOC(=O)C(=O)CCc1ccccc1 | inactive | inactive | – | –
Cc1cnc(NS(=O)(=O)c2ccc(N)cc2)nc1 | inactive | inactive | – | –
CN1Cc2cc(C(=O)N3CCC(C4CCNCC4)CC3)ccc2N[C@@H](CC(=O)O)C1=O | inactive | inactive | – | –
CN(C)C(=O)CNC(=O)Cc1ccccc1 | inactive | inactive | – | –
CC1CC(=O)NN=C1c1ccc(NCC(C)(C)NCC(O)COc2cc(Cl)ccc2C#N)cc1 (configuration not stated) | inactive | inactive | – | –

Structure (SMILES) | Potency [1] | Potency [2] | activity change, negative = viability loss [1] | activity change, negative = cell killing [2]
CC(C)(C)CC(=O)OCC(=O)[C@@]1(O)CC[C@H]2[C@@H]3CCC4=CC(=O)C=C[C@]4(C)[C@H]3[C@@H](O)C[C@@]21C | 21.1 µM (active) | 0.0531 µM (active) | – | –
O=C(O)c1cn(C2CC2)c2cc(Cl)c(F)cc2c1=O | inactive | inactive | – | –
CC(=O)/C=C/C=C1/C2CCC(C2)C1(C)C (configuration not stated) | inactive | inactive | – | –
O=C(O)c1ccccc1S | inactive | inactive | – | –
C=C(C)C(=O)OCC(O)CO (configuration not stated) | inactive | inactive | – | –
COc1cc2c(cc1OC)CN(C(=O)[C@H](C)N[C@@H](CCc1ccccc1)C(=O)O)[C@H](C(=O)O)C2 | inactive | inactive | – | –
CC(C)(Oc1ccc(Cl)cc1)C(=O)OCCCOC(=O)C(C)(C)Oc1ccc(Cl)cc1 | inactive | inactive | – | –
CC1(C)OC(=O)Nc2ccc(Br)cc21 | inactive | inactive | – | –
C#Cc1ccc(-c2ccccc2F)cc1 | inactive | inactive | – | –
CCCCN(CCCC)C(C(N)=O)c1ccc(OC)cc1 (configuration not stated) | inactive | inactive | – | –
CC(NCCC(c1ccccc1)c1ccccc1)c1ccccc1 (configuration not stated) | 18.8 µM (active) | 18.8 µM (active) | – | –
CC1c2ccccc2CN1NC(=O)c1ccc(Cl)c(S(N)(=O)=O)c1 (configuration not stated) | inactive | inactive | – | –
CCOC(=O)C1=C(C)NC(C)=C(C(=O)OCC)C1c1ccccc1/C=C/C(=O)OC(C)(C)C | 21.1 µM (active) | 16.8 µM (active) | – | –
O=C(O)C(=O)Nc1cccc(-c2nn[nH]n2)c1 | inactive | inactive | – | –
O=C(O)[C@H](O)[C@@H](O)[C@H](O[C@@H]1O[C@H](CO)[C@H](O)[C@H](O)[C@H]1O)[C@H](O)CO | inactive | inactive | – | –
O=C1Cc2cc(Cl)ccc2N1 | inactive | inactive | – | –
CC(CCc1ccc2c(c1)OCO2)NN (configuration not stated) | inactive | inactive | – | –
COc1cc(C=O)ccc1O | inactive | inactive | – | –
Nc1c[n+](N2CCOCC2)no1 | inactive | inactive | – | –
CCCCCC1Nc2cc(C(F)(F)F)c(S(N)(=O)=O)cc2S(=O)(=O)N1 (configuration not stated) | inactive | inactive | – | –
CC(C)Cc1ccc(C(C)C(=O)OCc2ccccn2)cc1 (configuration not stated) | inactive | inactive | – | –
CCN(CC)CCOc1ccc(/C(=C(\Cl)c2ccccc2)c2ccccc2)cc1 | 15 µM (active) and 8.33 µM (active) | 11.9 µM (active) and 5.25 µM (active) | – | –
CC(C)C(=O)OCc1cccc(OC(=O)[C@@H]2N3C(=O)[C@@H](NC(=O)Cc4ccccc4)[C@H]3SC2(C)C)c1 | inactive | inactive | – | –

Structure (SMILES) | Potency [1] | Potency [2] | activity change, negative = viability loss [1] | activity change, negative = cell killing [2]
CCc1cccc2c(CCO)c[nH]c12 | inactive | inactive | – | –
CCCCCCn1c(=O)c2c(ncn2C)n(C)c1=O | inactive | inactive | – | –
CCOc1ccccc1OCC1CNCCO1 (configuration not stated) | inactive | inactive | – | –
OCCc1ccccc1 | inactive | inactive | – | –
COc1ccccc1N1CCN(CCN2C(=O)CC3(CCCC3)CC2=O)CC1 | inactive | inactive | – | –
CCCCCN(CCCOC)C(=O)C(CCC(=O)O)NC(=O)c1ccc(Cl)c(Cl)c1 (configuration not stated) | inactive | inactive | – | –
Cc1cccc(N(C)C(=S)Oc2ccc3c(c2)CCC3)c1 | inactive | inactive | – | –
Nc1c(I)cc(I)c(C(=O)N(CCC(=O)O)c2ccccc2)c1I | inactive | inactive | – | –
Oc1ccccc1-c1nnco1 | inactive | inactive | – | –
CC(=O)Nc1ccn(C2COC(COC(=O)c3ccccc3)O2)c(=O)n1 (configuration not stated) | 10.6 µM (active) | 5.31 µM (active) | – | –
Cc1cc2nc3ccc(=[N+](C)C)cc-3sc2cc1N | 1.33 µM (active) | 1.06 µM (active) | – | –
CCOc1ncc(F)c(=O)[nH]1 | inactive | inactive | – | –
CCCCCCCC(=O)[O-].CCCCCCCC(=O)[O-].[Zn+2] | inactive | inactive | – | –
O=C1CC(c2ccc(Cl)cc2)CC(=O)N1 | inactive | inactive | – | –
O=C(Oc1ccccc1)c1ccccc1O | inactive | inactive | – | –
O=C(Nc1ccc(Cl)cc1)Nc1ccc(Cl)c(C(F)(F)F)c1 | 4.22 µM (active) | 2.99 µM (active) | – | –
COC(=O)CCCCC(CCSS/C(CCO)=C(\C)N(C=O)Cc1cnc(C)nc1N)SC(C)=O (configuration not stated) | inactive | inactive | – | –
CC(C)NCCCC1(C(N)=O)c2ccccc2-c2ccccc21 | inactive | inactive | – | –
CCCC(CCC)(C(=O)OCC)C(=O)OCC | inactive | inactive | – | –
Nc1cc(C(F)(F)F)ccc1S | 9.44 µM (active) | 15 µM (active) | – | –
N#C/C(=C1/SC[C@@H](c2ccc(Cl)cc2Cl)S1)n1ccnc1 | 13.3 µM (active) | 11.9 µM (active) | – | –
COCCc1ccc(OCC2CO2)cc1 (configuration not stated) | inactive | inactive | – | –
